Experimental findings from article PMC4336329 (PLoS ONE, 2015) are described below.

SMILES strings stand for the structures. In all, about 310,000 compounds went through this assay and about 14,000 (4.5%) showed an effect of 50% or more. Effects have a minus sign here. This excerpt belongs to a sample that is enriched for strong results.
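Further: peak tail current of the secondary pulse compared with the same well before compound.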

The target of the assay is human ether-à-go-go-related gene (hERG) potassium channel (human, UniProt Q12809). Put plainly: primary screen, population patch clamp on CHO cells stably expressing hERG; higher = less effect of the substance.
human ether-à-go-go-related gene (hERG) potassium channel, sequence (Q12809 whole entry, looked up): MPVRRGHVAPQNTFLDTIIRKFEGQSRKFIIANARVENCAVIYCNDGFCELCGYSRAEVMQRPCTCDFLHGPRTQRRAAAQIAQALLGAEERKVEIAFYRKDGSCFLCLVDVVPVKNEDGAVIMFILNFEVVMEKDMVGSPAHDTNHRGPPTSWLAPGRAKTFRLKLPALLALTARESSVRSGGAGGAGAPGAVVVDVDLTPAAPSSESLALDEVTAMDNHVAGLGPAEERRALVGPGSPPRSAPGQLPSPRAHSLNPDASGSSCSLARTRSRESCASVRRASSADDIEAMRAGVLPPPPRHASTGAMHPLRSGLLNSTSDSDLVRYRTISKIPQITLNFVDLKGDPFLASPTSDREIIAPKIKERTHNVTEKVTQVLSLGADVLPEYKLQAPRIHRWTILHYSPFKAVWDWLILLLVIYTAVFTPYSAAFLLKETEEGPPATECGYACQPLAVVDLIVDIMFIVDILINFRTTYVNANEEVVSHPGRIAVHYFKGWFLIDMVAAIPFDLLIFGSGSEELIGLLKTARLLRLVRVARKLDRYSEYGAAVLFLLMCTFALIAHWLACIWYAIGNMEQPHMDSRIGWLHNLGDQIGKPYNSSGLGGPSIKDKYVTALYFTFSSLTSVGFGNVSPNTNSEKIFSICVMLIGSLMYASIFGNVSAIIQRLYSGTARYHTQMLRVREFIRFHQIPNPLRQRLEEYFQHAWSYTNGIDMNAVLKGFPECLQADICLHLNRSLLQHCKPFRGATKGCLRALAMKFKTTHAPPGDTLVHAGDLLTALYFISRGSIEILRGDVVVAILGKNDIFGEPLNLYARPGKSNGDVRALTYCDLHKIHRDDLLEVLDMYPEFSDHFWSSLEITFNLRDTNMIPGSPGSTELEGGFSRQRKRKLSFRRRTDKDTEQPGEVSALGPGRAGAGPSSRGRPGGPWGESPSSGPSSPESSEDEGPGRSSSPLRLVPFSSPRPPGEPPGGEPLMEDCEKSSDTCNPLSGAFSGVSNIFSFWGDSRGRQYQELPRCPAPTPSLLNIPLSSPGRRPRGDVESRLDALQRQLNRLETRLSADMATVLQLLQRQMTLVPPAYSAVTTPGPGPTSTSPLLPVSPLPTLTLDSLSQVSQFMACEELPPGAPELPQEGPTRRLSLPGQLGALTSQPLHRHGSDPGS
Take `Cc1cccn2c(Nc3ccccc3)c(-c3ccccn3)nc12`: the “hERG current change (%, negative = inhibition) at 10uM” value is on record as 1.81%.
Regarding `O=c1c2[nH]c3ccc(Cl)cc3c2ncn1CCN1CCCCC1`, the “hERG current change (%, negative = inhibition) at 10uM” value is reported as -68%.
For `COc1ccc(OC)c(NC(=O)COC(=O)C2CCN(C(=O)c3ccc(Cl)cc3)CC2)c1`, the “hERG current change (%, negative = inhibition) at 10uM” value is on record as -71.1%.
For `COc1ccc(CNC2CCCc3ccccc32)cc1OC.O=C(O)C(=O)O` (stereo not drawn), the “hERG current change (%, negative = inhibition) at 10uM” value is given as -25.3%.
For `Cc1nnc(SCCN2CCOCC2)n1-c1cccc(Cl)c1.O=C(O)C(=O)O`, the “hERG current change (%, negative = inhibition) at 10uM” value came to -4.95%.
The same measure for `Cc1ccc(S(=O)(=O)NCc2ccc(C(=O)N3CCN(c4ccc([N+](=O)[O-])cc4)CC3)cc2)cc1`: -70.7%; for `CCCCc1ncc(CN2CCC(CC3CCCCO3)(C(=O)OCC)CC2)[nH]1` (stereo not drawn): -45%; for `O=C(NCc1ccccc1)/C(=C\c1ccc(O)cc1)NC(=O)c1ccco1`: -20.7%.
Regarding `O=c1c2[nH]c3ccc(F)cc3c2ncn1CCCN1CCOCC1`, the “hERG current change (%, negative = inhibition) at 10uM” value is recorded as -31.3%.
In the case of `COc1nc(NC(C)=O)nc(C)c1Br`, the “hERG current change (%, negative = inhibition) at 10uM” value is given as -1.69%.
In the case of `O=C(O)[C@@H](O)c1ccccc1`, the “hERG current change (%, negative = inhibition) at 10uM” value is on record as 6.63%.
With `N#Cc1ccc(S(=O)(=O)N2CCCN(c3ccc(C(F)(F)F)cn3)CC2)cc1`, the “hERG current change (%, negative = inhibition) at 10uM” value is -73.9%.
Regarding `COc1ccc(Nc2cc(Nc3ccccc3)ncn2)cc1`, the “hERG current change (%, negative = inhibition) at 10uM” value is given as 11.5%.
Take `O=S(=O)(c1ccccc1)N(CC(O)CN1CCOCC1)c1ccccc1` (stereo not drawn): the “hERG current change (%, negative = inhibition) at 10uM” value came out at 18.6%.
The result for `COc1ccc(CNCc2ccc3c(c2)OCO3)cc1Br.O=C(O)C(=O)O` reads -23.1%; that for `Cc1ccc(NC(=O)CSc2nnc3ccc(-c4cccnc4)nn23)cc1`, -49.3%; that for `CCN(CC(=O)NCc1cccs1)C(=O)c1ccc(NS(=O)(=O)c2cccc([N+](=O)[O-])c2)cc1`, -19.7%.
For `COc1ccc(C(=O)c2cn[nH]c2-c2ccc(C)cc2O)cc1`, the “hERG current change (%, negative = inhibition) at 10uM” value is recorded as -2.49%.
On to `CN1C[C@@H]2C(c3ccc(C(F)(F)F)cc3)C3(c4cccnc4)CC2(C3)[C@H]1c1ccccc1` (stereo partly drawn), for which the “hERG current change (%, negative = inhibition) at 10uM” value is -60%.
The result for `Cc1cccc(CN2CCN(C(=O)Cc3ccccc3)CC2)c1.O=C(O)C(=O)O` reads 4.99%.
Take `CCN(Cc1ccc(C#CCCO)cc1)CC1CCCN(CCc2cccc(OC)c2)C1` (stereo not drawn): the “hERG current change (%, negative = inhibition) at 10uM” value is on record as -58.5%.
The same measure for `COc1cnn(-c2cc(Oc3ccc(C)cc3)ncn2)c(=O)c1Cl`: 2.74%.
On to `Cc1c(C#N)c2ccccc2n1CC(=O)NCCc1c[nH]c2ccccc12`, for which the “hERG current change (%, negative = inhibition) at 10uM” value is on record as -2.5%.
In the case of `Cc1cc(N2CCN(c3ccccc3)CC2)nc(-n2nc(C)cc2C)n1`, the “hERG current change (%, negative = inhibition) at 10uM” value is -63.2%.
The same measure for `Cc1nnc(C)n1/N=C/c1cc(Br)ccc1O`: 9.86%; for `CCc1ccccc1OC[C@@H](O)CN[C@H]1CCCc2ccccc21.O=C(O)C(=O)O`: -24.7%; for `COc1ccc(C(CCNCc2ccc(OC(C)C)cc2)C(C)C)cc1` (stereo not drawn): -39%.
Take `CCN1CCN(CC(=O)Nc2cc(F)ccc2C)CC1`: the “hERG current change (%, negative = inhibition) at 10uM” value was -46.2%.
`CN(C)CCNC(=O)Nc1ccc(Cl)c(Cl)c1`: the “hERG current change (%, negative = inhibition) at 10uM” value was -23.4%.
The result for `Cc1cccc(OCC(=O)Nc2nnc(-c3ccco3)s2)c1` reads -1.94%; that for `Cc1cc(C)nc(-n2nc(C)cc2NC(=O)CN2CCc3ccccc3C2)n1`, -68.7%.
For `COc1ccc(CCNC(=O)COc2ccc(-c3ccc(C)cc3)cc2)cc1OC`, the “hERG current change (%, negative = inhibition) at 10uM” value was determined as -9.64%.
For the compound `COc1ccc(S(=O)(=O)N2CCOCC2)c(Cl)c1Cl`, the “hERG current change (%, negative = inhibition) at 10uM” value was -18.3%.
For the compound `O=C(COC(=O)c1cn(-c2ccccc2)nc1-c1cccnc1)NC1CC1`, the “hERG current change (%, negative = inhibition) at 10uM” value is on record as -0.964%.
Turning to `Cc1nn(C)c(C(=O)N2CCc3ccccc32)c1Cl`, the “hERG current change (%, negative = inhibition) at 10uM” value came out at 2.37%.
Regarding `CC(C)n1c(N2CCN(C(=O)c3cccs3)CC2)nc2ccccc21`, the “hERG current change (%, negative = inhibition) at 10uM” value was -49.2%.
The result for `CCOC(=O)c1c(NC(=O)c2cccc(N3C(=O)CCC3=O)c2)sc2c1CCN(CC)C2.Cl` reads -31.5%.
Turning to `CC(=O)Nc1ccc(NC(=O)CN2CCCC(C)C2)c(Cl)c1` (stereo not drawn), the “hERG current change (%, negative = inhibition) at 10uM” value was -5.17%.
On to `CC(=O)c1ccc(NC(=O)C(C)Nc2ccc(Cl)cc2)cc1` (stereo not drawn), for which the “hERG current change (%, negative = inhibition) at 10uM” value came to -4.45%.
The result for `COc1ccc(-n2c(=O)[nH]cc(C(=O)Nc3ccc4c(c3)OCCO4)c2=O)cc1OC` reads 6.18%; that for `CCCn1nc(C(=O)NCc2ccc3c(c2)OCO3)c2ccccc2c1=O`, 1.89%; that for `CC(C)C(=O)c1cn(CC(=O)NCc2ccc3c(c2)OCO3)c2ccccc12`, 16%.
Turning to `CCN(CC)S(=O)(=O)c1ccc(Cl)c(C(=O)NCc2ccccc2Cl)c1`, the “hERG current change (%, negative = inhibition) at 10uM” value is given as -24.7%.
With `O=C(Cn1nnc(-c2ccccc2NC(=O)c2ccccc2F)n1)NCc1ccco1`, the “hERG current change (%, negative = inhibition) at 10uM” value is recorded as 10.1%.
The result for `C=CCNC(=O)/C(C#N)=C/c1c(N2CCCCCC2)nc2ccccn2c1=O` reads -59.6%.
Turning to `Cl.NC(CO)C12CC3CC(CC(C3)C1)C2` (stereo not drawn), the “hERG current change (%, negative = inhibition) at 10uM” value came to 9.97%.
Regarding `O=C(CSc1nnc(NCc2ccccc2)s1)NC1CCS(=O)(=O)C1` (stereo not drawn), the “hERG current change (%, negative = inhibition) at 10uM” value was 10.1%.
For `CCOc1cc2[nH]c(=S)n(CCN3CCC(C)CC3)c(=O)c2cc1OCC`, the “hERG current change (%, negative = inhibition) at 10uM” value is given as -51.2%.
Consider `C=CCN1C(=O)C2C(C(=O)NC)C3C=CC2(O3)C1C(=O)NCc1ccc(OC)cc1` (stereo not drawn), for which the “hERG current change (%, negative = inhibition) at 10uM” value was 0.24%.
The same measure for `COc1cc(Cl)ccc1NC(=S)N(CCN(C)C)C(C)c1ccncc1` (stereo not drawn): -39.2%; for `COc1ccc(C(CNC(=O)c2cccc(N(C)C)c2)N2CCCC2)cc1` (stereo not drawn): -28.3%.
